Where “and” joins values, the source holds several entries; their conditions need not be identical. Equal values may be shown once. Hit rate of the full screen: of about 5,500 compounds, about 2,000 (36%) were called active. Roughly 18% stayed inconclusive and do not appear here. Cut-off read from the data, not from the text of the source: active = normalized growth mostly below about 0.91 (no sharp cut-off); inconclusive = no clear call, values can overlap the other calls; inactive = mostly above about 0.92. The list shows a part of the results.
Experiment: chemical genetic growth profiling, strain panel (AID 1159580);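 note: tested at 20 µM; growth read once vehicle control cultures reached saturation at 30 °C; 1 = growth at the plate median or of vehicle wells; lower values mean less growth of the strain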
Conditions: S. cerevisiae deletion strains, growth OD

Measured: normalized growth

COC[C@]12CN(C=O)C3[C@@H]4[C@H](OC)C1[C@]3(C1CC3(O)C(OC)C(O)C4(OC(C)=O)C1C3OC(=O)c1ccccc1)[C@@H](OC)C[C@H]2O (stereo not given in full)
inactive: locus YAL021C, strain ccr4, stronger effect = lower value 1.02 | locus YAL026C, strain drs2, stronger effect = lower value 1.01 | locus YAL030W, strain snc1, stronger effect = lower value 1.01 | locus YBL061C, strain skt5, stronger effect = lower value 1.01 | locus YBR009C, strain hhf1, stronger effect = lower value 1.01 | locus YBR021W, strain FUR4, stronger effect = lower value 0.995 | locus YBR023C, strain chs3, stronger effect = lower value 1.01 | locus YBR171W, strain sec66, stronger effect = lower value 1.03 | locus YBR229C, strain ROT2, stronger effect = lower value 1.01 | locus YBR231C, strain swc5, stronger effect = lower value 1.01 | locus YBR279W, strain paf1, stronger effect = lower value 1.01 | locus YCL011C, strain gbp2, stronger effect = lower value 1.01 | locus YCL016C, strain dcc1, stronger effect = lower value 1.01 | locus YCL029C, strain bik1, stronger effect = lower value 0.997 | locus YCL061C, strain MRC1, stronger effect = lower value 1.02 | locus YCL069W, strain vba3, stronger effect = lower value 1.01 | locus YCR088W, strain abp1, stronger effect = lower value 1.01 | locus YDL005C, strain med2, stronger effect = lower value 1.02 | locus YDL035C, strain GPR1, stronger effect = lower value 1.01 | locus YDL040C, strain nat1, stronger effect = lower value 1.01 | locus YDL074C, strain BRE1, stronger effect = lower value 1.03 | locus YDL101C, strain DUN1, stronger effect = lower value 1.02 | locus YDL185W, strain tfp1, stronger effect = lower value 1.01 | locus YDL192W, strain arf1, stronger effect = lower value 1 | locus YDR001C, strain nth1, stronger effect = lower value 1.01 | locus YDR069C, strain doa4, stronger effect = lower value 1.02 | locus YDR101C, strain arx1, stronger effect = lower value 0.99 | locus YDR137W, strain rgp1, stronger effect = lower value 1.01 | locus YDR159W, strain sac3, stronger effect = lower value 1.01 | locus YDR162C, strain NBP2, stronger effect = lower value 1.02 | locus YDR195W, strain ref2 1.01 | locus YDR297W, strain sur2, stronger effect = lower value 1 | locus YDR318W, strain mcm21, stronger effect = lower value 1.01 | locus YDR334W, strain swr1, stronger effect = lower value 1.01 | locus YDR335W, strain msn5, stronger effect = lower value 0.998 | locus YDR388W, stronger effect = lower value 0.998 | locus YDR392W, strain spt3, stronger effect = lower value 1.01 | locus YDR502C, strain sam2, stronger effect = lower value 1.02 | locus YEL003W, strain gim4, stronger effect = lower value 1.01 | locus YEL037C, strain rad23, stronger effect = lower value 1 | locus YEL061C, strain CIN8 (second series), stronger effect = lower value 1 | locus YEL061C, strain CIN8, stronger effect = lower value 1.01 | locus YER015W, strain faa2, stronger effect = lower value 1.01 | locus YER016W, strain bim1, stronger effect = lower value 1.03 | locus YER110C, stronger effect = lower value 1.01 | locus YER111C, strain swi4, stronger effect = lower value 1.01 | locus YER155C, strain BEM2 (second series), stronger effect = lower value 1.03 | locus YER155C, strain BEM2, stronger effect = lower value 0.995 | locus YER167W, strain BCK2, stronger effect = lower value 1.01 | locus YFR010W, strain ubp6, stronger effect = lower value 1.02 | locus YGL078C, strain dbp3, stronger effect = lower value 1.02 | locus YGL086W, strain mad1, stronger effect = lower value 1.01 | locus YGL167C, strain pmr1, stronger effect = lower value 1.02 | locus YGL173C, strain kem1, stronger effect = lower value 1.01 | locus YGL227W, strain vid30, stronger effect = lower value 1.01 | locus YGL240W, strain doc1, stronger effect = lower value 1.01 | locus YGL248W, strain PDE1, stronger effect = lower value 1.02 | locus YGL253W, strain hxk2, stronger effect = lower value 1.02 | locus YGR135W, strain pre9, stronger effect = lower value 1.02 | locus YGR252W, strain gcn5, stronger effect = lower value 1.02 | locus YHR013C, strain ard1, stronger effect = lower value 1.01 | locus YHR027C, strain rpn1, stronger effect = lower value 1.01 | locus YHR030C, strain SLT2, stronger effect = lower value 1 and 1.05 | locus YHR079C, strain IRE1 (second series), stronger effect = lower value 1.01 | locus YHR079C, strain IRE1, stronger effect = lower value 1.04 | locus YHR094C, strain hxt1, stronger effect = lower value 1.01 | locus YHR129C, strain ARP1, stronger effect = lower value 1 | locus YHR142W, strain chs7, stronger effect = lower value 0.999 | locus YHR200W, strain rpn10, stronger effect = lower value 1.01 | locus YIL066C, strain RNR3, stronger effect = lower value 1.01 | locus YIL073C, strain SPO22, stronger effect = lower value 1.04 | locus YIL125W, strain kgd1, stronger effect = lower value 0.999 | locus YIR030C, strain dcg1, stronger effect = lower value 1 | locus YJL092W, strain hpr5, stronger effect = lower value 1.01 | locus YJL095W, strain BCK1 (second series), stronger effect = lower value 1.02 | locus YJL095W, strain BCK1, stronger effect = lower value 1.04 and 1.02 | locus YJL115W, strain asf1, stronger effect = lower value 0.997 | locus YJL129C, strain trk1, stronger effect = lower value 1.02 | locus YJL134W, strain LCB3, stronger effect = lower value 1.01 | locus YJL154C, strain vps35, stronger effect = lower value 1.01 | locus YJL164C, strain tpk1, stronger effect = lower value 1.01 | locus YJL166W, strain qcr8, stronger effect = lower value 1.01 | locus YJL168C, strain set2, stronger effect = lower value 0.997 | locus YJL187C, strain SWE1 (second series), stronger effect = lower value 1.03 | locus YJL187C, strain SWE1, stronger effect = lower value 1.01

From PubChem BioAssay AID1159580 (chemical genetic matrix, 2015)
